# According to PubChem BioAssay (NCI):
# About 79,000 compounds went through this panel and 15% of them were active in at least one assay; those are over-represented in the sample as a whole. Values without a mark were called inactive. Calls of active or inactive are those of the source. Cut-off read from the data, not from the text of the source: active = growth inhibition above about 70%; inactive = the rest.
# Legend:
# [1] = NCI Yeast Anticancer Drug Screen. Data for the rad52 strain (AID 147);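 note: 0% = growth of vehicle-treated control cultures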; conditions: S. cerevisiae rad52 mutant growth inhibition, hits give high values
# Method in brief: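 Measured: yeast growth inhibition. System: strain with a defined DNA damage repair alteration. Reference: vehicle-treated control cultures.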
# [2] = NCI Yeast Anticancer Drug Screen. Data for the wt1 strain (AID 149);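 note: 0% = growth of vehicle-treated wt1 cultures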; conditions: S. cerevisiae wt1 strain (SPY 50644) growth inhibition, hits give high values
# Method in brief: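 Each compound is tested on wt1 yeast and the loss of growth versus vehicle gives the inhibition value.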
# [3] = NCI Yeast Anticancer Drug Screen. Data for the rad50EPP+ strain (AID 151);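 note: 0% = growth of vehicle-treated control cultures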; conditions: S. cerevisiae rad50 mutant strain, hits give high values
# Method in brief: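 One strain with a rad50 alteration (rad50EPP+) was compound-treated, its growth then compared to that of vehicle controls.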
# [4] = NCI Yeast Anticancer Drug Screen. Data for the mgt1 strain (AID 153); conditions: S. cerevisiae mgt1 mutant growth inhibition, hits give high values
# Method in brief: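 After exposure of the mgt1 yeast mutant to compound, growth was measured and reported as inhibition compared with vehicle controls.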
# [5] = NCI Yeast Anticancer Drug Screen. Data for the rad50 strain (AID 155);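 note: 0% = growth of vehicle-only cultures of the same strain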; conditions: S. cerevisiae rad50 strain growth inhibition, hits give high values
# Method in brief: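 Vehicle-treated cultures provide the reference for the growth inhibition reported for compound-exposed, repair-deficient yeast.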
# [6] = NCI Yeast Anticancer Drug Screen. Data for the mec2-1 strain (AID 157); conditions: S. cerevisiae mec2-1 strain, hits give high values
# Method in brief: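 Test agents were screened against the mec2-1 yeast strain, with defined DNA repair or cell cycle alteration. Growth was scored as inhibition against vehicle-only controls.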
# [7] = NCI Yeast Anticancer Drug Screen. Data for the rad14 strain (AID 159);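 note: 0% = growth of vehicle-treated control cultures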; conditions: S. cerevisiae rad14 strain growth inhibition, hits give high values
# Method in brief: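 Inhibition of growth is reported for a repair-deficient yeast mutant following compound treatment, calculated relative to cultures that received vehicle.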
# [8] = NCI Yeast Anticancer Drug Screen. Data for the sgs1 mgt1 strain (AID 161);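 note: 0% = growth of cultures given vehicle only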; conditions: S. cerevisiae sgs1 mgt1 strain, hits give high values
# Method in brief: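 Read-out: growth inhibition vs vehicle controls. Cells: mutant yeast strain deficient in DNA damage repair.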
# [9] = NCI Yeast Anticancer Drug Screen. Data for the CLN2oe strain (AID 163);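 note: 0% = growth of vehicle-only control cultures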; conditions: S. cerevisiae CLN2oe strain, hits give high values
# Method in brief: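 Here, growth inhibition in a cell-cycle-altered yeast strain after compound exposure was quantified against vehicle control growth.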
# [10] = NCI Yeast Anticancer Drug Screen. Data for the cln2 rad14 strain (AID 165);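 note: 0% = growth equal to vehicle treated cultures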; conditions: S. cerevisiae cln2 rad14 strain, hits give high values
# Method in brief: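 Growth of compound-exposed yeast (cln2 rad14 genotype) measured and expressed as inhibition relative to vehicle.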
# [11] = NCI Yeast Anticancer Drug Screen. Data for the bub3 strain (AID 167); conditions: S. cerevisiae bub3 mutant strain, hits give high values
# Method in brief: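 Mutant yeast screening strain plus compound; vehicle-treated cultures serve as the 0% inhibition reference.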
# [12] = NCI Yeast Anticancer Drug Screen. Data for the wt2 strain (AID 169); conditions: S. cerevisiae wt2 strain growth inhibition, hits give high values
# Method in brief: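 Genetically defined yeast strains from a DNA-repair/cell-cycle panel were used. Compound-exposed yeast growth was measured, and the inhibition was calculated relative to vehicle treatment.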
# [13] = NCI Yeast Anticancer Drug Screen. Data for the mlh1 strain (AID 171);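 note: 0% = growth of vehicle-treated control cultures of the same strain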; conditions: S. cerevisiae mlh1 strain growth inhibition, hits give high values
# Method in brief: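 Here the genetically defined yeast mutant is grown with each compound, and the extent to which its growth falls below that of vehicle-exposed cells is reported.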
# [14] = NCI Yeast Anticancer Drug Screen. Data for the sgs1 strain (AID 173);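 note: 0% = growth of vehicle-only control cultures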; conditions: S. cerevisiae sgs1 mutant, hits give high values
# Method in brief: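 Relative growth inhibition, referenced to vehicle, was determined in a yeast strain with a defined alteration affecting DNA damage repair or cell cycle control after compound exposure.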
# [15] = NCI Yeast Anticancer Drug Screen. Data for the mlh1 rad18 strain (AID 175); conditions: S. cerevisiae mlh1 rad18 strain growth inhibition, hits give high values
# Method in brief: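 In this whole-cell yeast screen, a strain with altered DNA damage repair is challenged with compound, and its growth is measured against matched vehicle-treated controls.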
# [16] = NCI Yeast Anticancer Drug Screen. Data for the rad18 strain (AID 177); conditions: S. cerevisiae rad18 mutant growth inhibition, hits give high values
# Method in brief: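 Screen uses a yeast strain with a defined lesion in DNA damage repair; compound effect is read as loss of growth compared to untreated vehicle cultures.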
# [17] = at 5.0 µM (retest, dose inferred, filed as 0.5)
# [18] = at 50.0 µM (retest, dose inferred, filed as 5.0)
structure (smiles),measurement,setting,value
Cc1ccc(NC(Nc2ccc(C)cc2C)=C(C(Cl)=C(Cl)Cl)[N+](=O)[O-])c(C)c1,growth inhibition,[1]; at 1.2 µM,4%
same,growth inhibition,[1]; at 3.7 µM,10%
same,growth inhibition,[1]; at 11.0 µM,78% (active)
same,growth inhibition,[1]; at 33.0 µM,99% (active)
same,growth inhibition,[1]; at 100.0 µM,94% (active)
same,growth inhibition,[2]; at 1.2 µM,2%
same,growth inhibition,[2]; at 3.7 µM,3%
same,growth inhibition,[2]; at 11.0 µM,34%
same,growth inhibition,[2]; at 33.0 µM,99% (active)
same,growth inhibition,[2]; at 100.0 µM,96% (active)
same,growth inhibition,[3]; at 1.2 µM,8%
same,growth inhibition,[3]; at 3.7 µM,10%
same,growth inhibition,[3]; at 11.0 µM,19%
same,growth inhibition,[3]; at 33.0 µM,38%
same,growth inhibition,[3]; at 100.0 µM,71% (active)
same,growth inhibition,[4]; at 1.2 µM,0%
same,growth inhibition,[4]; at 3.7 µM,4%
same,growth inhibition,[4]; at 11.0 µM,21%
same,growth inhibition,[4]; at 33.0 µM,99% (active)
same,growth inhibition,[4]; at 100.0 µM,95% (active)
same,growth inhibition,[5]; at 1.2 µM,1%
same,growth inhibition,[5]; at 3.7 µM,4%
same,growth inhibition,[5]; [17],90% (active)
same,growth inhibition,[5]; at 11.0 µM,72% (active)
same,growth inhibition,[5]; at 33.0 µM,99% (active)
same,growth inhibition,[5]; [18],98% (active)
same,growth inhibition,[5]; at 50.0 µM,98% (active)
same,growth inhibition,[5]; at 100.0 µM,92% (active)
same,growth inhibition,[6]; at 1.2 µM,0%
same,growth inhibition,[6]; at 3.7 µM,5%
same,growth inhibition,[6]; [17],74% (active)
same,growth inhibition,[6]; at 11.0 µM,49%
same,growth inhibition,[6]; at 33.0 µM,99% (active)
same,growth inhibition,[6]; [18],98% (active)
same,growth inhibition,[6]; at 50.0 µM,98.8% (active)
same,growth inhibition,[6]; at 100.0 µM,94% (active)
same,growth inhibition,[7]; at 1.2 µM,2%
same,growth inhibition,[7]; at 3.7 µM,2%
same,growth inhibition,[7]; at 11.0 µM,25%
same,growth inhibition,[7]; at 33.0 µM,99% (active)
same,growth inhibition,[7]; at 100.0 µM,94% (active)
same,growth inhibition,[8]; [17],94% (active)
same,growth inhibition,[8]; [18],99% (active)
same,growth inhibition,[8]; at 50.0 µM,98.9% (active)
same,growth inhibition,[9]; at 1.2 µM,-3%
same,growth inhibition,[9]; at 3.7 µM,-1%
same,growth inhibition,[9]; at 11.0 µM,48%
same,growth inhibition,[9]; at 33.0 µM,99% (active)
same,growth inhibition,[9]; at 100.0 µM,94% (active)
same,growth inhibition,[10]; [17],27%
same,growth inhibition,[10]; [18],98% (active)
same,growth inhibition,[10]; at 50.0 µM,98.7% (active)
same,growth inhibition,[11]; at 1.2 µM,-2%
same,growth inhibition,[11]; at 3.7 µM,-4%
same,growth inhibition,[11]; [17],67%
same,growth inhibition,[11]; at 11.0 µM,30%
same,growth inhibition,[11]; at 33.0 µM,99% (active)
same,growth inhibition,[11]; [18],98% (active)
same,growth inhibition,[11]; at 50.0 µM,98.3% (active)
same,growth inhibition,[11]; at 100.0 µM,91% (active)
same,growth inhibition,[12]; at 1.2 µM,2%
same,growth inhibition,[12]; at 3.7 µM,4%
same,growth inhibition,[12]; at 11.0 µM,47%
same,growth inhibition,[12]; at 33.0 µM,99% (active)
same,growth inhibition,[12]; at 100.0 µM,94% (active)
same,growth inhibition,[13]; at 1.2 µM,1%
same,growth inhibition,[13]; at 3.7 µM,5%
same,growth inhibition,[13]; at 11.0 µM,35%
same,growth inhibition,[13]; at 33.0 µM,99% (active)
same,growth inhibition,[13]; at 100.0 µM,94% (active)
same,growth inhibition,[14]; at 1.2 µM,1%
same,growth inhibition,[14]; at 3.7 µM,11%
same,growth inhibition,[14]; at 11.0 µM,70% (active)
same,growth inhibition,[14]; at 33.0 µM,99% (active)
same,growth inhibition,[14]; at 100.0 µM,93% (active)
same,growth inhibition,[15]; [17],96% (active)
same,growth inhibition,[15]; [18],98% (active)
same,growth inhibition,[15]; at 50.0 µM,98.3% (active)
same,growth inhibition,[16]; at 1.2 µM,2%
same,growth inhibition,[16]; at 3.7 µM,7%
same,growth inhibition,[16]; at 11.0 µM,72% (active)
same,growth inhibition,[16]; at 33.0 µM,99% (active)
same,growth inhibition,[16]; at 100.0 µM,92% (active)
c1c[nH]c(CN2CCN(Cc3ncc[nH]3)CC2)n1,growth inhibition,[1]; at 1.2 µM,0%
same,growth inhibition,[1]; at 3.7 µM,72% (active)
same,growth inhibition,[1]; at 11.0 µM,96% (active)
same,growth inhibition,[1]; at 33.0 µM,97% (active)
same,growth inhibition,[1]; at 100.0 µM,98% (active)
same,growth inhibition,[2]; at 1.2 µM,-1%
same,growth inhibition,[2]; at 3.7 µM,7%
same,growth inhibition,[2]; at 11.0 µM,97% (active)
same,growth inhibition,[2]; at 33.0 µM,98% (active)
same,growth inhibition,[2]; at 100.0 µM,99% (active)
same,growth inhibition,[3]; at 1.2 µM,-3%
same,growth inhibition,[3]; at 3.7 µM,3%
same,growth inhibition,[3]; at 11.0 µM,92% (active)
same,growth inhibition,[3]; at 33.0 µM,97% (active)
same,growth inhibition,[3]; at 100.0 µM,98% (active)
same,growth inhibition,[4]; at 1.2 µM,-6%
same,growth inhibition,[4]; at 3.7 µM,2%
same,growth inhibition,[4]; at 11.0 µM,96% (active)
same,growth inhibition,[4]; at 33.0 µM,97% (active)
same,growth inhibition,[4]; at 100.0 µM,99% (active)
same,growth inhibition,[5]; at 1.2 µM,4%
same,growth inhibition,[5]; at 3.7 µM,93% (active)
same,growth inhibition,[5]; [17],89% (active)
same,growth inhibition,[5]; at 11.0 µM,97% (active)
same,growth inhibition,[5]; at 33.0 µM,97% (active)
same,growth inhibition,[5]; [18],99% (active)
same,growth inhibition,[5]; at 50.0 µM,97.4% (active)
same,growth inhibition,[5]; at 100.0 µM,98% (active)
same,growth inhibition,[6]; at 1.2 µM,-5%
same,growth inhibition,[6]; at 3.7 µM,-1%
same,growth inhibition,[6]; [17],26%
same,growth inhibition,[6]; at 11.0 µM,94% (active)
same,growth inhibition,[6]; at 33.0 µM,98% (active)
same,growth inhibition,[6]; [18],98% (active)
same,growth inhibition,[6]; at 50.0 µM,97.7% (active)
same,growth inhibition,[6]; at 100.0 µM,98% (active)
same,growth inhibition,[7]; at 1.2 µM,-4%
same,growth inhibition,[7]; at 3.7 µM,18%
same,growth inhibition,[7]; at 11.0 µM,95% (active)
same,growth inhibition,[7]; at 33.0 µM,98% (active)
same,growth inhibition,[7]; at 100.0 µM,99% (active)
same,growth inhibition,[8]; [17],34%
same,growth inhibition,[8]; [18],99% (active)
same,growth inhibition,[8]; at 50.0 µM,98.5% (active)
same,growth inhibition,[9]; at 1.2 µM,-3%
same,growth inhibition,[9]; at 3.7 µM,12%
same,growth inhibition,[9]; at 11.0 µM,96% (active)
same,growth inhibition,[9]; at 33.0 µM,98% (active)
same,growth inhibition,[9]; at 100.0 µM,98% (active)
same,growth inhibition,[10]; [17],-69%
same,growth inhibition,[10]; [18],99% (active)
same,growth inhibition,[10]; at 50.0 µM,98.7% (active)
same,growth inhibition,[11]; at 1.2 µM,-6%
same,growth inhibition,[11]; at 3.7 µM,27%
same,growth inhibition,[11]; [17],1%
same,growth inhibition,[11]; at 11.0 µM,97% (active)
same,growth inhibition,[11]; at 33.0 µM,97% (active)
same,growth inhibition,[11]; [18],99% (active)
same,growth inhibition,[11]; at 50.0 µM,97.8% (active)
same,growth inhibition,[11]; at 100.0 µM,98% (active)
same,growth inhibition,[12]; at 1.2 µM,-1%
same,growth inhibition,[12]; at 3.7 µM,54%
same,growth inhibition,[12]; at 11.0 µM,98% (active)
same,growth inhibition,[12]; at 33.0 µM,99% (active)
same,growth inhibition,[12]; at 100.0 µM,99% (active)
same,growth inhibition,[13]; at 1.2 µM,-5%
same,growth inhibition,[13]; at 3.7 µM,37%
same,growth inhibition,[13]; at 11.0 µM,97% (active)
same,growth inhibition,[13]; at 33.0 µM,98% (active)
same,growth inhibition,[13]; at 100.0 µM,99% (active)
same,growth inhibition,[14]; at 1.2 µM,-2%
same,growth inhibition,[14]; at 3.7 µM,17%
same,growth inhibition,[14]; at 11.0 µM,96% (active)
same,growth inhibition,[14]; at 33.0 µM,98% (active)
same,growth inhibition,[14]; at 100.0 µM,99% (active)
same,growth inhibition,[15]; [17],46%
same,growth inhibition,[15]; [18],98% (active)
same,growth inhibition,[15]; at 50.0 µM,98% (active)
